Among the data in PubChem BioAssay (NCATS) are Potency values, retold here.

Each structure is given as a SMILES string. Where “and” joins values, the source holds several entries; their conditions need not be identical. Equal entries are not always repeated. Inconclusive results are not listed. Where a call stands in place of a potency, no number is given. Calls of active or inactive are those of the source. The call rests on the fitted dose curve; in most records, active means well fitted cell-killing curve with a large enough effect; inconclusive means small, poorly fitted or top-dose-only effect; inactive means no such curve, though single readings can be large or run the other way.
Potency means the concentration at half of the fitted maximal effect.

The nature of this assay: qHTS of pediatric cancer cell lines to identify multiple opportunities for drug repurposing: Primary screen for MG 63 (6-TG R) cells (AID 1347105). Further: nearly all actives have a fitted effect of over 50% in size. Conditions: MG 63 (6-TG R) viability, CellTiter-Glo, 48 h; series mostly up to 46 µM. An excerpt: Drug repurposing or repositioning has been offered as a strategy for drug development in oncology programs. This approach has special potential for childhood cancers and other rare or orphan diseases, where the expected return on new drug development has been a disincentive to pharmaceuticals. […] In this project we exploit the poly-pharmacology of drugs to discover new indications via phenotypic screening of a panel of 19 well-characterized cell lines derived from solid tumors seen in children and adolescents. The goal is to identify approved drugs with previously unrecognized anticancer properties that has the potential to reveal new mechanisms and biological processes involved in carcinogenesis or drug resistance. We employed a titration-based paradigm (quantitative high-throughput screening or qHTS), where all compounds were tested at multiple concentrations for their effect on cell viability. Concentration-response curves (CRCs) were derived directly from the primary screen, and both potency and efficacy values were used to identify compounds with robust bioactivity profiles. We screened the NIH Chemical Genomics Center (NCGC) Pharmaceutical Collection (NPC) and Mechanism Interrogation Plate (MIPE) small molecule collections of approved and investigational compounds against these cell lines; and measured metabolically active cells after 48 hours of compound treatment as a proxy for cell viability. […] Assay Submitter: Nathalia J. Martinez, National Center for Advancing Translational Sciences, National Institutes of Health, Rockville, MD, USA; email: natalia.martinez@nih.gov Shen, M et al. Quantitative high-throughput phenotypic screening of pediatric cancer cell lines identifies multiple opportunities for drug repurposing. Oncotarget 2017 Dec 19;9(4):4758-4772. PMID 29435139.
The cells were obtained from University of North Carolina (UNC), Pediatric Preclinical Testing Program (PPT), and Coriell Institute (CI). qHTS cell viability assay: Cells were assayed in growth media at a density of 500-1,000 cells/well. Five microliters of cells were dispensed into 1,536-well, white, solid-bottom, TC-treated plates (Greiner Bio One) using a multidrop dispenser and incubated at 37 degrees C, 5% CO2, under a humidified atmosphere for 5 hours. Twenty-three nanoliters of compounds and controls (neutral control DMSO or positive control bortezomib at final concentration of 2.3 µM) were subsequently transferred by Kalypsys pintool. For primary screens, the MIPE collection was tested at 11-point dilutions (final concentrations range from 0.78 nM to 46 µM) and the NPC collection at 8-point dilutions (final concentrations range from 0.59 nM to 46 µM). Compounds tested in follow-up screens were assayed at 11-point dilutions. Cells were incubated for 48 hours, followed by addition of 3 µL of CellTiter-Glo (Promega). After a 15 min incubation at room temperature, samples were analyzed for luminescence intensity using a ViewLux High-throughput CCD imager equipped with clear filters.
A general note: Quantitative high-throughput screening tests each substance at several concentrations.
Consider `CCOC(=O)C1=C[C@@H](OC(CC)CC)[C@H](NC(C)=O)[C@@H](N)C1`, for which the Potency entry was “inactive”. Consider `CCN(CC)CCOc1ccc(Nc2ncc3cc(-c4c(Cl)cccc4Cl)c(=O)n(C)c3n2)cc1`, for which the Potency is 187 nM (active).

Consider `CN1C(C(=O)Nc2ccccn2)=C(O)c2sccc2S1(=O)=O`, for which the Potency result is “inactive”. Then `O=C(NCC1CCCCN1)c1cc(OCC(F)(F)F)ccc1OCC(F)(F)F` (stereo not given), with “inactive”; and `Nc1ccn([C@@H]2O[C@H](CO)[C@@H](O)C2O)c(=O)n1` (stereo not given in full), with “inactive”.

For `O=C1c2c(O)cc(O)cc2OC(c2ccc(O)c(O)c2)C1O` (stereo not given), the Potency entry was “inactive”. Regarding `COc1c2occc2cc2ccc(=O)oc12`, the Potency entry was “inactive”. Consider `Cc1cc2cc3c(C)cc(=O)oc3c(C)c2o1`, for which the Potency entry is “inactive”. Regarding `CCCCCCCCOc1ccccc1C(=O)Nc1ccc(C(=O)OCC[N+](C)(CC)CC)cc1`, the Potency entry is “inactive”.

`C=CCc1cc(OC)c(O)c(C(=O)NCCO)c1`: the Potency entry is “inactive”. As to `Nc1ccc(S(N)(=O)=O)cc1`, the Potency entry is “inactive”.

Turning to `Nc1cc(C(Cl)=C(Cl)Cl)c(S(N)(=O)=O)cc1S(N)(=O)=O`, the Potency result was “inactive”. Consider `Cc1ncc([N+](=O)[O-])n1CC(C)O` (stereo not given), for which the Potency result was “inactive”.

Take `CC1(C)C(=O)N(CCN2CCC(C(=O)c3ccc(F)cc3)CC2)c2ccccc21`: the Potency entry is “inactive”. Consider `CN(C)C(=O)COC(=O)Cc1ccc(OC(=O)c2ccc(N=C(N)N)cc2)cc1`, for which the Potency entry is “inactive”. In the case of `C[Se]CCC(N)C(=O)O` (stereo not given), the Potency entry was “inactive”. On to `Nc1nc(N)c(N=O)c(OCC2CCCCC2)n1`, for which the Potency was 11800 nM (active). Regarding `CCOC(=O)C(C)Oc1cccc2c(=O)n(CC(=O)Nc3ccc4c(c3)OCCO4)ccc12` (stereo not given), the Potency entry is “inactive”. For the compound `O=C(NC(Cc1cc(=O)[nH]c2ccccc12)C(=O)O)c1ccc(Cl)cc1` (stereo not given), the Potency entry is “inactive”.

As to `Oc1ccc(OCc2ccccc2)cc1`, the Potency entry is “inactive”. In the case of `NC(=O)Cc1cccc(C(=O)c2ccccc2)c1N`, the Potency entry is “inactive”. As to `NS(=O)(=O)c1cc(C(=O)O)c(NCc2ccco2)cc1Cl`, the Potency entry was “inactive”. On to `COc1cc(C(C)=O)ccc1OCCCN1CCC(c2noc3cc(F)ccc23)CC1`, for which the Potency result was “inactive”. For `COC(=O)N[C@H](C(=O)N[C@@H](Cc1ccccc1)[C@@H](O)CN(Cc1ccc(-c2ccccn2)cc1)NC(=O)[C@@H](NC(=O)OC)C(C)(C)C)C(C)(C)C`, the Potency result is “inactive”.

As to `CCCc1cc(=O)[nH]c(=S)[nH]1`, the Potency result is “inactive”. Turning to `CC(=O)Nc1ccc(O)cc1`, the Potency result is “inactive”. Then `CCCS(=O)c1ccc2nc(NC(=O)OC)[nH]c2c1` (stereo not given), with 13.3 µM (active) and 18.7 µM (active). For the compound `O=C1c2ccccc2-c2n[nH]c3cccc1c23`, the Potency entry was “inactive”.

Consider `CC(C)c1ccc2oc3nc(N)c(C(=O)O)cc3c(=O)c2c1`, for which the Potency entry is “inactive”. On to `O=C(CS(=O)Cc1ccco1)NCC=CCOc1cc(CN2CCCCC2)ccn1` (stereo not given), for which the Potency result was “inactive”. For the compound `CN(C)c1ccc(O)c2c1C[C@H]1C[C@H]3[C@H](N(C)C)C(=O)C(C(N)=O)=C(O)[C@@]3(O)C(=O)C1=C2O`, the Potency result was “inactive”. With `Cc1ccc(C)c(OCCCC(C)(C)C(=O)O)c1`, the Potency entry was “inactive”.

As for `CNC[C@H](O)c1ccc(O)c(O)c1`, the Potency result is “inactive”.

For the compound `Clc1ccc(C(Cn2ccnc2)OCc2ccc(Sc3ccccc3)cc2)c(Cl)c1` (stereo not given), the Potency result was “inactive”. On to `Clc1ccc2c(N3CCN(CCCN4CCN(c5ccnc6cc(Cl)ccc56)CC4)CC3)ccnc2c1`, for which the Potency entry was “inactive”.

`CCCCC(CC)COC(=O)C(C#N)=C(c1ccccc1)c1ccccc1` (stereo not given): the Potency result is “inactive”. Consider `CCC[C@@H]1C[C@@H](C(=O)N[C@@H]([C@H]2O[C@H](SC)[C@H](O)[C@@H](O)[C@H]2O)[C@@H](C)O)N(C)C1`, for which the Potency result was “inactive”. For the compound `CC(C)[C@H](N)C(=O)OCCOCn1cnc2c(=O)[nH]c(N)nc21`, the Potency result is “inactive”. For `COc1ccccc1N1CCN(CCN(C(=O)C2CCCCC2)c2ccccn2)CC1`, the Potency result is “inactive”.

As to `CC(C)Oc1ccc2c(=O)c(-c3ccccc3)coc2c1`, the Potency result was “inactive”.
